PubChem BioAssay (NCATS)
Values joined by “and” are separate entries in the source; they are usually repeats but may differ in a detail not shown here. Identical values can stand only once. Inconclusive results are not listed. Entries that show only a call come without a potency. Active and inactive are the calls of the source. Unless noted, calls come from the whole dose curve; as a rule, active = well fitted curve in the direction sought with a large enough effect; inconclusive = small, poorly fitted or top-dose-only effect, or another doubt; inactive = no such curve, though single readings can be large; an effect the other way counts as inactive or inconclusive.

Tests used:
[1] = AP1 Signaling Pathway (AID 357; active = well fitted curve in either direction with a large enough effect, not every such curve was filed as active;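 note: ME-180 reporter cells stimulated with EGF at its EC50 level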); conditions: ME-180 AP-1-bla reporter, EGF-induced, beta-lactamase ratio, 5 h
Summary of the method: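 Titration-series screen for positive or negative modulators of EC50 EGF-induced signaling in ME-180 cells carrying an AP-1-driven beta-lactamase reporter. After 5 hours at 37 degrees Celsius, CCF4 460nm/530nm emission ratio gave %Activity; AC50 values derived.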

[2] = NFAT Signaling Pathway (AID 444; active = well fitted curve in either direction with a large enough effect, not every such curve was filed as active;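 note: carbachol stimulus at about its EC50 of 1 µM final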); conditions: Jurkat NFAT-bla M1, carbachol, beta-lactamase ratio, 5 h; at 38 µM (top of the series)
Summary of the method: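 Jurkat cells carrying an NFAT-driven β-lactamase reporter and co-transfected muscarinic M1 receptor were treated with compound plus carbachol (1 uM final, an EC50 level) for 5 h at 37 °C. CCF4 loading followed for 1 h at RT; 460/530 nm ratio gave %activity.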

[3] = Stat Signaling Pathway (AID 446; active = well fitted curve in either direction with a large enough effect, not every such curve was filed as active;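 note: ME-180 cervical cancer cells given 40 pM IL-6 alongside compound; SIE-controlled beta-lactamase reporter measured as 460/530 nm FRET emission ratio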); conditions: ME-180 (cervical carcinoma) SIE beta-lactamase reporter, IL-6 stimulated, 5 h
Summary of the method: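 Compound effects on IL-6-induced STAT reporter activity were measured in ME-180 cells. After overnight culture, cells were co-treated with 40 pM IL-6 for 5 hrs before beta-lactamase substrate loading at room temperature.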

[4] = target: Glucocorticoid receptor (Homo sapiens) (UniProt P04150); experiment: GR-GFP Redistribution (AID 450;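 active = compounds whose dose series gives a full or clear partial fitted curve of increased nuclear translocation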; note: potency is the fitted concentration of half-maximal effect); conditions: U2OS GR-GFP nuclear translocation, laser cytometry, 2 h
Glucocorticoid receptor (Homo sapiens), sequence (P04150 whole entry, looked up, the tested form may be a part): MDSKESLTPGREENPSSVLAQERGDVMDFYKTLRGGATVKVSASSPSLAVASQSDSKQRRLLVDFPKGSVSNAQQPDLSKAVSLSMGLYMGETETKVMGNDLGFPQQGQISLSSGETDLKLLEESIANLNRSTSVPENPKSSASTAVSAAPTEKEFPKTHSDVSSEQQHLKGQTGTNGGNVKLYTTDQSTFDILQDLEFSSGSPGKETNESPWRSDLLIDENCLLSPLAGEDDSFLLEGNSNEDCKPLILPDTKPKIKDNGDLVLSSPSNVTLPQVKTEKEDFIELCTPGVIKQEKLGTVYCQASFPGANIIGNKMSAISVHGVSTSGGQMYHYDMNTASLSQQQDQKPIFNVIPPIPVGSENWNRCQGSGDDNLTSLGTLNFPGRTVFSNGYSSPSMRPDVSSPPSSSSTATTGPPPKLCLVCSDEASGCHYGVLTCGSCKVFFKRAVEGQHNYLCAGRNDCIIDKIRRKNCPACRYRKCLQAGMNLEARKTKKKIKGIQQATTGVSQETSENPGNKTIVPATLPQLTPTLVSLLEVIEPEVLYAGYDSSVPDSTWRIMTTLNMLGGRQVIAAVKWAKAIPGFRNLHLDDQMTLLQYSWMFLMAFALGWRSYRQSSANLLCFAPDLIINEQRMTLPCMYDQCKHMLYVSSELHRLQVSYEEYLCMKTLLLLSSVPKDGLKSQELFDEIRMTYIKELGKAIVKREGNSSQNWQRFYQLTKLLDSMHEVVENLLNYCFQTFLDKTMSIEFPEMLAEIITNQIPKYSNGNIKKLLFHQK

[5] = target: Glucocorticoid receptor (Homo sapiens) (UniProt P04150); experiment: GR-EFC Redistribution (AID 451; calls by dose curve; note: potency is the fitted concentration of half-maximal effect); conditions: CHO-K1 GR-EFC translocation, beta-gal luminescence, 2 h
Summary of the method: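 CHO-K1 cells stably expressing nuclear-localized β-gal enzyme acceptor and GR fused C-terminally to the enzyme donor fragment; ligand-driven nuclear translocation restores β-gal by complementation. Compounds titrated up to 46 uM final, 2 h at 37 °C; luminescence read.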

[6] = target: Mitogen-activated protein kinase 10 (Mus musculus) (UniProt Q61831); experiment: JNK3 AlphaScreen Assay (AID 530; active = well fitted curve in either direction with a large enough effect, not every such curve was filed as active;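 note: kinase came from lysate of stimulated human HepG2 cells; signal reports phosphorylation of biotinylated GST-cJun 1-79 at Ser73 with 10 µM ATP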)
Summary of the method: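 Phosphorylation of biotinylated GST-cJun(1-79) at Ser73 is measured by AlphaScreen proximity luminescence. Enzyme is JNK3 in HepG2 lysates activated with interleukin-1beta and tumor necrosis factor alpha; ATP is 10 uM final.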

[7] = target: 3',5'-cyclic-AMP phosphodiesterase 4B (Homo sapiens) (UniProt Q07343); experiment: qHTS Assay for Inhibitors of PDE-IV (AID 607; active = well fitted activation curve with a large enough effect in the main read-out, with a control signal flat, not every such curve was filed as active)
3',5'-cyclic-AMP phosphodiesterase 4B (Homo sapiens), sequence (Q07343 whole entry, looked up): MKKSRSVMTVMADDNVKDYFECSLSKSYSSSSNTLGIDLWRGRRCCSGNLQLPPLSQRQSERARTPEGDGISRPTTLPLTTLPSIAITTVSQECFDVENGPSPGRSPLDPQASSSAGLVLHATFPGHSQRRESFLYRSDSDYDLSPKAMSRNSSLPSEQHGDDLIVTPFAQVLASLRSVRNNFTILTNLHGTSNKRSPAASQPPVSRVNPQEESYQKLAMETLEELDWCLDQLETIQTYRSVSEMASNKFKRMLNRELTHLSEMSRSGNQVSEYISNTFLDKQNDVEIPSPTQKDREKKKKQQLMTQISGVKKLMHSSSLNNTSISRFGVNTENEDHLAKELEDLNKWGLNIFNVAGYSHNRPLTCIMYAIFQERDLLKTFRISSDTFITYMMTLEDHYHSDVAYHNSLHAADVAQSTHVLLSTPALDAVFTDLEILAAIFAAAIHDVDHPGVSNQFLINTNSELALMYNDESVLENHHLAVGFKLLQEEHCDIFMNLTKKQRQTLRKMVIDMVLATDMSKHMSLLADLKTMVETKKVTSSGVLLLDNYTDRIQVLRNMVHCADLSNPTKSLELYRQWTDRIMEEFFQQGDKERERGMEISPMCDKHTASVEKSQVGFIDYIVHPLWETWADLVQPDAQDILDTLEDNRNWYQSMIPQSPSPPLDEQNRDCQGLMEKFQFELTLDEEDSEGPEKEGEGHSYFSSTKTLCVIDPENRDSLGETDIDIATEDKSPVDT
Summary of the method: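 ACTOne HEK293 cells carry a modified cAMP-gated CNG channel and express endogenous PDE4; plated 1000 cells/well, compounds up to 22.9 uM final. Membrane-potential dye fluorescence (ex 535/em 590) was read; parental cells received 10 uM forskolin + 100 uM RO 20-1724.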

[8] = target: Guanine nucleotide-binding protein G(i) subunit alpha-1 (Homo sapiens) (UniProt P63096); experiment: qHTS Assay for Inhibitors of RGS12 GoLoco Motif Activity (Green Fluorophore) (AID 879);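 note: negative values mean loss of peptide binding seen as reduced polarization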
Guanine nucleotide-binding protein G(i) subunit alpha-1 (Homo sapiens), sequence (P63096 whole entry, looked up): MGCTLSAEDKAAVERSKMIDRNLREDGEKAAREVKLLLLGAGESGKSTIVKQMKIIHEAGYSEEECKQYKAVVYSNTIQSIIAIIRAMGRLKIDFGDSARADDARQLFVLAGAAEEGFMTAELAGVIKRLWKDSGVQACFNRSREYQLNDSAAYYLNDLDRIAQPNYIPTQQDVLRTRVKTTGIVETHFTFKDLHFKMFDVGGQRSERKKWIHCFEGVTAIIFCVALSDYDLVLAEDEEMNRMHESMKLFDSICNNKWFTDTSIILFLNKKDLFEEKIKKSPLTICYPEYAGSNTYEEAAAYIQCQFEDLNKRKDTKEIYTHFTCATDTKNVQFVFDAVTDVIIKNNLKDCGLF
Summary of the method: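 A drop in FITC polarization marked displacement of the FITC-tagged RGS12 GoLoco peptide (10 nM) from Gαi1 (50 nM). Compounds were incubated 10 min at room temperature in Tris pH 7.5 buffer containing 150 mM NaCl, 0.1 mM GDP and 0.05% NP40; unlabeled peptide titration served as control.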

[9] = target: Cytochrome P450 2C19 (Homo sapiens) (UniProt P33261); experiment: qHTS Assay for Inhibitors and Substrates of Cytochrome P450 2C19 (AID 899); note: nearly all actives have a fitted effect of over 60% in size
Cytochrome P450 2C19 (Homo sapiens), sequence (P33261 whole entry, looked up): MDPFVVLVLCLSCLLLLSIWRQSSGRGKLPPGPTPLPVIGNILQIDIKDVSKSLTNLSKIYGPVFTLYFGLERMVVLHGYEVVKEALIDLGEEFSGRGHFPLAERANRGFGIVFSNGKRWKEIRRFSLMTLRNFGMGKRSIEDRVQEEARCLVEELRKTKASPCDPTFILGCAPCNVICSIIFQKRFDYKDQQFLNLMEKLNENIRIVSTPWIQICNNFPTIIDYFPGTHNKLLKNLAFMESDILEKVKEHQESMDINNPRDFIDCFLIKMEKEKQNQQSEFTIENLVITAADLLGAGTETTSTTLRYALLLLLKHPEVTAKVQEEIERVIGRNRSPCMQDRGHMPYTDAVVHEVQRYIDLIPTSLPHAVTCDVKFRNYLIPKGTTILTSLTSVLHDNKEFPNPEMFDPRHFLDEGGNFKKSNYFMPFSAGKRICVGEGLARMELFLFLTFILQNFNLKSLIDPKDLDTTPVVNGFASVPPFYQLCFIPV
Summary of the method: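 NADPH-dependent conversion of Luciferin-H EGE (10uM, at KM) by 5nM enzyme in 50mM KPO4, 60 min at 37C following 10 min compound preincubation. Stopped with luciferin detection buffer; luminescence read after 20 min.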

[10] = qHTS Assay for Identification of Small Molecule Agonists for Thrombopoietin (TPO) Signaling Pathway (AID 917)
Summary of the method: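 Quantitative HTS for pathway activators: compounds were pin-transferred onto IL-3-starved Ba/F3 cells expressing human TPO receptor, TPO was added at its EC50 (26 pM final), and after 24 hrs at 37 C reporter luciferase was measured.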

[11] = target: Muscarinic acetylcholine receptor M1 (Rattus norvegicus) (UniProt P08482); experiment: qHTS Assay for Antagonists of Acetylcholine Muscarinic M1 Receptor: Measurement of IP-One Response (AID 944); note: nearly all actives have a fitted effect of over 75% in size
Muscarinic acetylcholine receptor M1 (Rattus norvegicus), sequence (P08482 whole entry, looked up): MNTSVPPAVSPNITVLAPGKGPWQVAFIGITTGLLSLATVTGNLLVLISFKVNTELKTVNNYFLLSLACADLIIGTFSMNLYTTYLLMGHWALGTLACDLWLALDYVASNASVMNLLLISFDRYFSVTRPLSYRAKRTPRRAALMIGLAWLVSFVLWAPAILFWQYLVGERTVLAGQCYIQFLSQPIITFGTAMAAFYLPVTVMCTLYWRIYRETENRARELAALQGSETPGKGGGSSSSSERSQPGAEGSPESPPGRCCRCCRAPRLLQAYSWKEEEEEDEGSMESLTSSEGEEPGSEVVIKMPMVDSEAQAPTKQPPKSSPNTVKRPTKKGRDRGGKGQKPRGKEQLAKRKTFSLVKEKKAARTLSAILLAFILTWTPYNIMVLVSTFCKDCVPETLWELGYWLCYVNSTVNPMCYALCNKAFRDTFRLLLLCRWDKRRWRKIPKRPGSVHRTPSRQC
Summary of the method: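 Antagonist mode with rat M1 receptor transfected into CHO cells. Compound is added first for 10 min, carbachol at its EC80 follows for 30 min, and lysis reagents then allow TR-FRET detection of accumulated IP1.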

[12] = target: Pyruvate kinase (Leishmania mexicana) (UniProt Q27686); experiment: qHTS Validation Assay for Inhibitors of Leishmania Mexicana Pyruvate Kinase (AID 945)
Pyruvate kinase (Leishmania mexicana), sequence (Q27686 2-499 E452W): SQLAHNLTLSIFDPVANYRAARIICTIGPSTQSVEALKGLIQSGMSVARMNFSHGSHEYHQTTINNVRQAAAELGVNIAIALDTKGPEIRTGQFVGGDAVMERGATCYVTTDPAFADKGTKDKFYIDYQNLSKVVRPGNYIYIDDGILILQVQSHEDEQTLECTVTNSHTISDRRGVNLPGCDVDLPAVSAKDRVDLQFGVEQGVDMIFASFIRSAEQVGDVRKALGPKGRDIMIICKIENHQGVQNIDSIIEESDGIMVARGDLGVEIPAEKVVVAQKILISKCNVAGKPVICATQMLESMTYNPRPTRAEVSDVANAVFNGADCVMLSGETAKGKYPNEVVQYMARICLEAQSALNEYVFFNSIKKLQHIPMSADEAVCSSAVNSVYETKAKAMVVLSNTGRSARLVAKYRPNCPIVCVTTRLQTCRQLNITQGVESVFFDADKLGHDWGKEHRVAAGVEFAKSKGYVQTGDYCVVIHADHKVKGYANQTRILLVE
Summary of the method: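 Pyruvate kinase activity of E451W LmPYK (0.2 nM) was followed as ATP output after 1 h at room temperature with 0.5 mM PEP and 0.1 mM ADP, detected by PKLight luminescence.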

[13] = target: Pyruvate kinase PKM (Homo sapiens) (UniProt P14618); experiment: qHTS Assay for Activators of Human Muscle Pyruvate Kinase (AID 954; active = well fitted curve in the direction sought with a large enough effect, not every such curve was filed as active)
Pyruvate kinase PKM (Homo sapiens), sequence (P14618 whole entry, looked up): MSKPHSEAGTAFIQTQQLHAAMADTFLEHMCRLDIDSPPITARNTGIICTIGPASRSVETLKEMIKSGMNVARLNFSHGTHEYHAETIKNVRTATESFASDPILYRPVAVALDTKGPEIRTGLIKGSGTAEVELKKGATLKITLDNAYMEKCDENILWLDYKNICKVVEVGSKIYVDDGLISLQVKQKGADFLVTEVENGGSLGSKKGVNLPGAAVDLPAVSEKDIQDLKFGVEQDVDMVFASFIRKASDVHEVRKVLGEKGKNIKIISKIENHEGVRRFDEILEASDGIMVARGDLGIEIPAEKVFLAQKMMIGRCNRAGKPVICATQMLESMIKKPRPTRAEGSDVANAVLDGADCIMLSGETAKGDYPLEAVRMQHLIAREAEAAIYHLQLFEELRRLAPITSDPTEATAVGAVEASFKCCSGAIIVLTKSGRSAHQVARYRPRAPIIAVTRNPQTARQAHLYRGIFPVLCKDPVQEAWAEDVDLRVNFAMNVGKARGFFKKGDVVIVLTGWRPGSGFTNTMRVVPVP
Summary of the method: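 A coupled luminescent readout tracked ATP made from ADP by purified PKM2. Final conditions included 0.1 nM enzyme, PEP and ADP at 0.5 and 0.1 mM, pH 7.2 imidazole buffer with BSA, and a one-hour room-temperature reaction.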

[14] = target: Alpha-galactosidase A (Homo sapiens) (UniProt P06280); experiment: Counterscreen for Glucocerebrosidase Inhibitors: qHTS Assay for Human alpha-Galactosidase at pH 4.5 (AID 992)
Summary of the method: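 Citrate buffer pH 4.5, Tween-20 0.005%. Enzyme 2 nM, substrate 80 uM, 20 min RT. Stop pH 10. Fluorescence Ex 365/Em 440. AC50 by Hill fit.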

[15] = target: alpha-glucosidase (Oryza sativa, rice) (UniProt Q653V4); experiment: Counterscreen for Glucocerebrosidase Inhibitors: qHTS Assay for Rice alpha-Glucosidase at pH 5.0 (AID 997)
Summary of the method: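 Endpoint fluorogenic assay at pH 5.0: compounds (0.7 nM to 77 uM) titrated against 4 nM rice enzyme and 400 uM 4-MU-alpha-glucoside for 20 min at room temperature; NaOH/glycine stop, read ex 365/em 440 nm, Hill-fitted AC50.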

[16] = qHTS Assay for Lipid Storage Modulators (AID 1519; calls by dose curve); conditions: Drosophila S3 cells, BODIPY lipid droplet/cell ratio, laser cytometry, cells loaded with oleic acid
Summary of the method: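 Cells seeded at 5,000 per well were treated with compounds over a concentration series and loaded with oleic acid (400 uM, as added). Lipid droplet fluorescence (488 nm excitation, 500-530 nm channel) was read by laser-scanning cytometry and normalized to 20 uM Triacsin C.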

[17] = target: Ubiquitin carboxyl-terminal hydrolase 1 (Homo sapiens) (UniProt O94782); experiment: Inhibitors of USP1/UAF1: Pilot qHTS (AID 504865);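 note: rhodamine fluorescence freed from ubiquitin-rhodamine substrate followed over time; top concentration of the series differs between compounds; nearly all actives have a fitted effect of over 35% in size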
Ubiquitin carboxyl-terminal hydrolase 1 (Homo sapiens), sequence (O94782 whole entry, looked up): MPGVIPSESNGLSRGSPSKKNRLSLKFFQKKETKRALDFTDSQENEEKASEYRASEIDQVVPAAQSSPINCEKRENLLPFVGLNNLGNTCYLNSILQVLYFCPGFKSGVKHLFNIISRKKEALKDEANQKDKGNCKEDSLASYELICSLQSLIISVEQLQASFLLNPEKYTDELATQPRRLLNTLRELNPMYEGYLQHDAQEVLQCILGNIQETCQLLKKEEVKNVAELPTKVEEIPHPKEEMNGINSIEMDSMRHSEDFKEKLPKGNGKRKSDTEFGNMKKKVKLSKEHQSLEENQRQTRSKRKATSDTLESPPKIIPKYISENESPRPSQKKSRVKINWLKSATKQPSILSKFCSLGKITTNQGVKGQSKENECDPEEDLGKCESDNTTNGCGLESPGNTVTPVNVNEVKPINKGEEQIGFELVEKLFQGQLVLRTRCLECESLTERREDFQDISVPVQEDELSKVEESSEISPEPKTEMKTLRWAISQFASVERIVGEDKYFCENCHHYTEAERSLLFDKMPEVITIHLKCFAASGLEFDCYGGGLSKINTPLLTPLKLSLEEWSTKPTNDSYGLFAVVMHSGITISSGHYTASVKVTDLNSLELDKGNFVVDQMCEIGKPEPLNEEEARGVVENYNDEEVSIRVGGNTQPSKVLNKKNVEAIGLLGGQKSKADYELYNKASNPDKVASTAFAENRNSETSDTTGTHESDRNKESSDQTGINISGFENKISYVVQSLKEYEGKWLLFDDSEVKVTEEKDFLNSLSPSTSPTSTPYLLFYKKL
Summary of the method: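 Kinetic fluorescence assay: 1nM USP1/UAF1, 15 min compound preincubation, then 150nM Ub-Rho; 480/540 nm.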

[18] = target: DNA dC->dU-editing enzyme APOBEC-3G (Homo sapiens) (UniProt Q9HC16); experiment: qHTS for inhibitors of Vif-A3G interactions: Validation (AID 588379)
DNA dC->dU-editing enzyme APOBEC-3G (Homo sapiens), sequence (Q9HC16 whole entry, looked up): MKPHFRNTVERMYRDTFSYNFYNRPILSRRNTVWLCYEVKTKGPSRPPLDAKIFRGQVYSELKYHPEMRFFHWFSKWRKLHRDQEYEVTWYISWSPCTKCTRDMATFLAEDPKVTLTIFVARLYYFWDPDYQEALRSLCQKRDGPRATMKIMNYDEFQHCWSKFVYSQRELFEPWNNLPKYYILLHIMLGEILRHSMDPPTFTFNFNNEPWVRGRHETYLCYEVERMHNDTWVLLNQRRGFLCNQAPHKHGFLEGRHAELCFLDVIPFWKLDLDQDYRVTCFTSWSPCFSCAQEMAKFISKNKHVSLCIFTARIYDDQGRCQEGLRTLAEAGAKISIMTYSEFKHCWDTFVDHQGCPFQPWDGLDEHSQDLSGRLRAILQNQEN
Summary of the method: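 Yellow fluorescence (Ex 488, Em 500-530) of Vif-coexpressing HeLa A3G-eYFP cells, scanned by Acumen cytometer, reports blocked A3G degradation. Cells plated at 700/well overnight at 37 deg C before compound addition, then a further overnight compound incubation at 37 deg C.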

[19] = test system: Zika virus NS2B-NS3 protease; experiment: Primary screen GU AMC qHTS for Zika virus inhibitors (AID 1347154); note: nearly all actives have a fitted effect of over 70% in size
Summary of the method: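 Unlinked Zika NS2B hydrophilic domain/NS3 protease domain noncovalent complex (25 nM final) in 10 mM Tris-HCl pH 8.0, 0.01% Tween 20, with AMC peptide substrate. Fluorescence (ex 340, em 450 nm) change over 15 min, room temperature; percent inhibition fitted to 4-parameter Hill equation.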

[20] = Primary qHTS for small molecule stabilizers of the endoplasmic reticulum resident proteome: Secreted ER Calcium Modulated Protein (SERCaMP) assay (AID 1508630)
Summary of the method: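 The SH-SY5Y reporter protocol was run at 3 concentrations up to 38.3 uM (primary) or 11 concentrations (follow-up): 16 h compound, 100 nM thapsigargin for 4 h, then extracellular luciferase luminescence.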

CC(C)NC[C@H](O)c1ccc(NS(C)(=O)=O)cc1
activity change, negative = inhibition ([1]; at 17.2 µM (top of the series)): -5.04% (inactive)
activity change, negative = inhibition ([1]; at 38 µM (top of the series)): -0.189% (inactive)
activity change, negative = inhibition [2]: -7.39% (inactive)
activity, negative = inhibition ([3]; at 17.2 µM (top of the series)): -2.38% (inactive)
activity, negative = inhibition ([3]; at 38 µM (top of the series)): 2.96% (inactive)
Potency [4]: > 46 µM (inactive) and > 20.6 µM (inactive)
Potency [5]: > 46 µM (inactive) and > 20.6 µM (inactive)
Potency [6]: inactive
Potency [7]: inactive
outcome [8]: inactive
Potency [9]: inactive
Potency [10]: inactive
Potency [11]: inactive
Potency [12]: inactive
outcome [13]: inactive
outcome [14]: inactive
outcome [15]: inactive
activity change, negative = inhibition ([16]; at 25.7 µM (top of the series)): -2.05% (inactive)
activity change, negative = inhibition ([16]; at 57.5 µM (top of the series)): -2.56% (inactive)
max response ([16]; measured here: cell count channel max response): -18.7% and 20.5%
max response ([16]; measured here: lipid channel max response): -18.8% and 17.8%
Potency [17]: inactive
Potency [18]: inactive
Potency [19]: inactive
Potency [20]: inactive
